# Sampled rows, rich in hits. Any-hit rate of the full collection: about 2.8%.
# bovine MsrA act: bovine MsrA enzyme activators, primary screen, biochemical, absorbance, HTS. activation, % at 10.6 µM. purified bovine MsrA, absorbance read-out. Methionine sulfoxide reductase A (Bos taurus). 0.3% of 360,000 active; in the data active = activation above about 7.5%;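 also: 0% = vehicle and 100% = reference activator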
# MsrA inhibitor: bovine MsrA enzyme inhibitors, primary screen, biochemical, absorbance, HTS; AID 651718, 2012; Methionine sulfoxide reductase A (Bos taurus); inhibition, % at 15.5 µM; purified bovine MsrA, absorbance read-out; 0.75% of 360,000 active; in the data active = inhibition above about 4.5%;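 also: 0% = vehicle wells with enzyme and 100% = reference inhibitor wells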
# SMARCA2 act: SMARCA2 (BRM) function activators, primary screen, cell-based, luminescence, high throughput; MG213 cells, MMTV-luciferase reporter, dexamethasone, overnight; activation, % at 9.1 µM; AID 652017, 2013; 1% of 370,000 active; in the data active = activation above about 7.8%;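 also: 0% = vehicle wells and 100% = reference activator wells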
# KLK7 zymogen act: proKLK7 zymogen activators, primary screen, biochemical, fluorescence intensity | purified proKLK7, EDANS-DABCYL substrate fluorescence; 100% is mature enzyme control, 0% vehicle | activation, % at 7 µM | 0.9% of 370,000 active | AID 652039, 2013;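 active = activation above the mean of all tested compounds plus 3 SD, computed per campaign excluding outliers beyond control limits, cut at about 13% in these data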
# Target sequence (P49862 whole entry, looked up): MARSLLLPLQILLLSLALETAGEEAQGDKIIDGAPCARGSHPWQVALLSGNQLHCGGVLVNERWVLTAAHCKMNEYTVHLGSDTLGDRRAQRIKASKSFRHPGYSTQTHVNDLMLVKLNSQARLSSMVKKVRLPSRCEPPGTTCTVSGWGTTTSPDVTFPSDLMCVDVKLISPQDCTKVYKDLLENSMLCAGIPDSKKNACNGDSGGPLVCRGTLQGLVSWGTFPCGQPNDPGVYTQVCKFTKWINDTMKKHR
# MsrA activ conf: bovine MsrA activators, retest, confirmation, biochemical, absorbance, HTS; shares compounds with bovine MsrA act; purified bovine MsrA, absorbance read-out; activation, % at 10.6 µM; 12% of 1,000 active; in the data active = activation above about 4%;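 also: enzyme coupled to thioredoxin and thioredoxin reductase with NADPH; 0% = vehicle wells and 100% = reference activator wells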
# The depositor's hits bear a star; · = no result given.
SMILES,bovine MsrA act,MsrA inhibitor,SMARCA2 act,KLK7 zymogen act,MsrA activ conf
CCc1ccc(CN(C)Cc2nc(COc3ccccc3)no2)nc1,7.9*,1.2,-1.5,-0.4,-1.0
CCNC(=O)N(C)c1nncnc1C(=O)NC,21.1*,-0.8,-1.8,0.3,-1.6
CC(=O)c1ccc(N2CCN(C(=O)c3ccc4c(=O)n(-c5ccccc5)c(=O)[nH]c4c3)CC2)cc1,-8.6,4.6*,-3.4,0.4,·
COCCCNC(=O)C[C@H]1C[C@@]2(C(=O)OC)C(=C[C@H](C(C)C)O[C@@H]2C2CC2)N(Cc2ccco2)C1=O,·,·,0.1,0.7,·
CCCC/C=C1/[C@@H](c2ccc(Cl)cc2)N(Cc2ccc3c(c2)OCO3)C2=N[C@@H](c3ccccc3)CC(=O)N21,·,·,-4.1,-0.1,·
COc1ccc(C2Nc3ccccc3C(=O)N2NS(=O)(=O)c2ccc(C)cc2)c(OC)c1 (configuration not stated),-2.5,1.0,0.1,7.8,·
CCOC(=O)c1sc(=S)n(-c2ccccc2Cl)c1SC,-7.4,1.2,2.9,-0.1,·
CCOc1cccc(C(c2c(C)n(C)n(-c3ccccc3)c2=O)c2c(C)n(C)n(-c3ccccc3)c2=O)c1OC,12.9*,0.0,-1.9,-0.2,-1.2
CCOC(=O)C(Oc1ccc2c(-c3ccccc3)cc(=O)oc2c1C)c1ccccc1 (configuration not stated),8.0*,-0.4,-2.1,0.6,0.4
CN1CCN(C(=O)CN(c2cccc(Cl)c2)S(=O)(=O)c2ccccc2)CC1,10.9*,-1.1,1.2,0.6,-1.0
C[C@H]1[C@@H](C(=O)N2CCCC2)CC(=O)/C(=N/OCc2ccccc2)C[C@@H]1c1ccccc1,·,·,-3.3,0.0,·
O=C1c2ccccc2-c2nnc(-c3ccccc3)cc21,9.4*,-0.4,7.2,0.2,4.0*
CN(CC(=O)N1CCN(c2ccccc2F)CC1)S(=O)(=O)c1cnc[nH]1,-1.7,1.1,-3.7,-0.1,·
Cc1nn(C)c(C)c1CN(C)C(=O)C1(C)CC1(Br)Br (configuration not stated),9.6*,-0.6,3.2,0.0,-1.4
COc1ccc(NS(=O)(=O)c2cc(NC(=O)c3ccc(F)cc3)ccc2OC)cc1,9.7*,-0.8,-2.2,0.1,-0.5
COc1ccccc1Nc1n[nH]c(=S)s1,8.9*,2.1,-3.3,1.1,1.0
CC(C)(C)c1ccc(C(=O)NCCC(=O)NCc2ccc(F)cc2)cc1,-5.7,3.3,-2.8,0.0,·
CCOc1ccc(CNC(=O)CCCn2nc(CC)n3c(cc4occc43)c2=O)cc1,-5.6,-0.6,-1.9,1.0,·
O=C(COC(=O)c1ccc(Cl)c(S(=O)(=O)N2CCOCC2)c1)Nc1ccc2[nH]c(=O)[nH]c2c1,-1.0,-0.3,3.5,0.0,·
CN(CC(=O)Nc1ccccc1N1CCOCC1)S(=O)(=O)c1ccc(Cl)cc1,8.0*,-0.2,-1.6,0.3,5.5*
CCOC(=O)N1CCN(C(=O)C[C@H]2C[C@@]3(C(=O)OCC)CCCC4=C3N(CCC4)C2=O)CC1,·,·,-3.2,0.7,·
COC(=O)c1cc(-c2cccc(C(C)C)c2)c(=O)n2c1CCC2,·,·,-0.6,0.5,·
C(=Nc1ccc(N2CCOCC2)cc1)c1c[nH]c2ccccc12,11.6*,0.2,3.5,-0.1,0.0
COc1ccc(NC(=O)CSCC(=O)N(C)Cc2ccc(Cl)c(Cl)c2)cc1,10.7*,0.0,3.5,-0.1,-1.5
Cc1ccccc1Cn1cc(CN2[C@H](Cc3ccccc3)COc3cc(Br)ccc3S2(=O)=O)nn1,·,·,-3.5,0.1,·
SMILES,bovine MsrA act,MsrA inhibitor,SMARCA2 act,KLK7 zymogen act,MsrA activ conf
CC(C)COC(=O)c1ccc(N2C(=O)c3ccccc3C2=O)cc1,7.9*,-1.3,-2.1,-0.2,5.5*
Fc1ccc(-c2cc(-c3nnc4sc(-c5ccco5)nn34)[nH]n2)cc1,·,·,-1.4,-0.8,·
COCCn1nnnc1CN1CCN(c2cccc(C(F)(F)F)c2)CC1,8.4*,-1.0,0.4,0.4,1.2
Cc1coc2c(C)c3oc(=O)c(CCC(=O)NCCCN4CCCC4=O)c(C)c3cc12,-1.5,1.9,-0.1,5.2,·
Cc1ccc(S(=O)(=O)N2CCN(C(=O)C(O)c3ccccc3)CC2)cc1 (configuration not stated),·,-0.5,-1.1,0.1,·
COc1ccc(N2CCN(Cc3cc4c(cc3O)CCC4)CC2)cc1,14.2*,1.0,-4.8,-0.6,-0.2
CC(C(=O)NC(C)(C)C)n1c(C(c2ccccc2)c2ccccc2)nc2ccccc21 (configuration not stated),·,2.0,-4.7,0.1,·
Cc1cccn2c(=O)c3cc(C(=O)NCc4ccc(F)cc4)c(=N)n(CC4CCCO4)c3nc12 (configuration not stated),3.6,0.9,-2.2,-4.5,·
COc1ccc(C=NNC(=S)NN=Cc2ccc(OC)c(OC)c2)cc1OC,1.2,5.7*,-1.1,-1.9,·
O=c1[nH]cnc2nn(-c3ccccc3)nc12,-5.5,0.0,1.7,-2.6,·
COC(=O)[C@H](Cc1ccccc1)NP(=O)(OC)[C@@H](C)NC(=O)OCc1ccccc1 (some centres not stated),·,·,-0.5,0.8,·
Cc1ccc(NC(=S)N/N=C/c2ccc([N+](=O)[O-])s2)cc1,9.2*,1.1,-0.7,-0.1,1.9
O=C(COC(=O)c1ccc(Cl)c(S(=O)(=O)N2CCN(c3ccc(F)cc3)CC2)c1)Nc1cccc(Cl)c1,11.7*,-0.6,0.0,-0.2,1.4
CC(=O)Nc1ccc(S(=O)(=O)N2c3ccccc3NC(=O)CC2C)c(Cl)c1 (configuration not stated),12.1*,0.0,0.0,0.4,1.0
CS(=O)(=O)c1ccc2nc(NC(=O)c3cc([N+](=O)[O-])cc([N+](=O)[O-])c3)sc2c1,11.4*,-0.8,2.6,-0.2,-0.4
COC(=O)C[C@@H]1CC[C@H](NS(=O)(=O)c2ccccc2F)[C@@H](CO)O1,·,-0.6,-4.5,-0.2,·
CCOC(=O)C1=CCN(S(=O)(=O)c2ccc(C)cc2)C1c1cccc(Br)c1 (configuration not stated),-5.0,2.0,-3.4,-0.6,·
O=C(O)C1CCCCC1C(=O)Nc1cc(Cl)ccc1Cl (configuration not stated),·,1.3,-1.8,-0.1,·
CC1(C)CC(=O)C(C(N)=NC(=O)c2ccc([N+](=O)[O-])cc2)=C(O)C1,17.0*,-0.8,-0.9,0.6,-1.4
CC(C)CN(Cc1c(O)ccc2c3c(c(=O)oc12)CCC3)CC(C)C,-9.1,-0.4,-1.1,-5.4,·
COCc1cc(=O)[nH]c(=S)[nH]1,9.9*,1.4,-3.1,0.0,5.0*
COC(=O)c1cc(S(=O)(=O)N2CCN(C(C)=O)CC2)cn1C,·,·,-4.9,-0.4,·
Cc1ccc2[nH]c3ccccc3c(=O)c2c1,-1.6,1.1,-1.7,19.1*,·
CCN1CCN(Cc2ccc(NC(=O)c3cc(NC(=O)c4cc(-c5ccc(OC)cc5)n[nH]4)cc(OC)c3)cc2C(F)(F)F)CC1,-3.2,-0.3,4.0,0.8,·
CCOC(=O)CNC(=O)c1ccccc1Br,20.9*,-0.1,1.8,-0.3,-0.9

# Bioassay records: PubChem, The Scripps Research Institute Molecular Screening Center
